# Tgondii IFNg: T. gondii growth inhibition under IFN-gamma. AID 1259416. Toxoplasma gondii growth in IFN-gamma-treated host cells; active compounds read low. 3.8% of 69,000 active. activity change, negative = inhibition, % (concentration not given with the values); in the data active = activity change below about -70%, passing the limit was not always enough;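 also: host cells are HeLa cells infected with Toxoplasma gondii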
# * = called active by the depositor; i = inactive. Only a selection was taken, and hits are over-represented in it overall.
SMILES,Tgondii IFNg
Cc1cc(Cl)ccc1OCCCC(=O)NO,-83*
CN1CCC(N2CCN(C(=O)C3CCCN(c4cnc5nccnc5c4)C3)CC2)CC1 (stereo not drawn),4
CN(Cc1ccncn1)C(=O)C1(Oc2ccc(Cl)cc2)CCNCC1,-5
CS(=O)(=O)Nc1ccc2oc3ccccc3c(=O)c2c1,-92*
O=C(CCn1cnc2cc(-c3noc(-c4cccc5[nH]ccc45)n3)ccc21)N1CCCC1,-9
CC(C)CCN1C(=O)C2(NCCc3c2[nH]c2ccccc32)c2ccccc21 (stereo not drawn),-25
O=C(Cn1ncc2c(N3CCCC3)ncnc21)NCc1ccc(F)cc1,-61
O=S(=O)(NC1CCN(c2nc(-c3ccccc3)cs2)CC1)c1ccccc1,387
Cc1cccc(-c2nnc(-c3nc(NCCCN4CCCC4=O)c4ccccc4n3)o2)c1,441
Cc1cnc(C(=O)N2CC[C@H]3CN(CCc4ccccc4)S(=O)(=O)[C@@H]3CC2)cn1,-35
O=C1N(Cc2ccccn2)C(=O)C2(CCN(Cc3c(F)cccc3Cl)CC2)N1Cc1ccccc1,-73*
CCn1nc(C)c(CNC(C)Cn2nc(C)cc2C)c1C (stereo not drawn),1
CN(C)C(=O)[C@@H]1CCC[C@@]12CCN(Cc1cnn(C)c1)C2,24
COc1cccc2c1C(=O)c1c(O)c3c(c(O)c1C2=O)C[C@@](O)(C(=O)CO)C[C@@H]3O[C@H]1C[C@H](N)[C@@H](O)[C@H](C)O1,-84*
COc1ccc(-n2cccn2)c(CN2CCC(O)(CO)CC2)c1,51
COc1ccc2c(c1)NC1(CCN(C(=O)Nc3ccc(C)c(C)c3)CC1)c1cccn1-2,345
Cc1nnc(SCC(=O)c2ccccc2)n1C,-7
O=C(c1ccc(F)cc1)N1CCC2(CC(Oc3cccnc3)CO2)C1 (stereo not drawn),4
Cc1ccc2c(c1)C(=O)NC1(CCN(C(=O)c3ccc4c(c3)OCO4)CC1)N2C,19
CCN1c2cc(C)ccc2-n2cccc2C12CCN(C(=O)NCc1ccccc1)CC2,60
CC1(C)CCC(CN2CCN(c3ccc(C(=O)NS(=O)(=O)c4ccc(NCC5CCOCC5)c([N+](=O)[O-])c4)c(Oc4cnc5[nH]ccc5c4)c3)CC2)=C(c2ccc(Cl)cc2)C1,-80*
Cc1ccc(NC(=O)CN2C(=O)CCc3cc(S(=O)(=O)N4CCC(C)CC4)ccc32)cc1Cl,-103*
C[C@H]1CN([C@@H](C)CO)C(=O)Cc2cc(NC(=O)CCCCCC(=O)Nc3ccccc3N)ccc2O[C@@H]1CN(C)S(=O)(=O)c1cccs1,-9
COC(C(=O)N1N=C(c2c(-c3ccccc3)c3cc(Cl)ccc3[nH]c2=O)CC1c1ccccc1)c1ccccc1 (stereo not drawn),-102*
COCCN(C)C(=O)C1CC2(CO1)CN(Cc1ccc(OC)cc1)c1ccccc12 (stereo not drawn),-35
SMILES,Tgondii IFNg
CCOc1ccc(-c2nc3c(s2)CN(C(=O)Nc2ccc(C)cc2)CC3)cc1,-66
CCOc1ccc(CNC(=O)Cn2ncc3c(N4CCCC4)ncnc32)cc1OCC,-4
C=CCn1c(=S)sc2c(C(C#N)C#N)ncnc21,-102*
CCN1c2cc(C)ccc2-n2cccc2C12CCN(C(=O)NCC(=O)OC)CC2,67
Cc1ncc(CN2CC[C@@H]3OCCN(C(=O)c4ccncc4)[C@@H]3C2)[nH]1,-64
Cc1cc(C)cc(S(=O)(=O)N2CCC[C@@H]2C(=O)NCCc2csc(-c3ccccc3)n2)c1,-42
CCOc1cccc(C2c3[nH]c4ccccc4c3CCN2C(=O)COc2ccccc2)c1 (stereo not drawn),i
CC(=O)c1ccc(OCC(O)CN2CCN(C(c3ccccc3)c3ccccc3)CC2)cc1 (stereo not drawn),-61
Cc1ccc(C2c3[nH]c4ccccc4c3CCN2C(=O)c2cccnc2)cc1 (stereo not drawn),68
CCCc1nc(NCc2cc(-c3ccccc3)n[nH]2)c2cnn(C)c2n1,-83*
CS(=O)(=O)N1CCC2(CC1)COC(COCc1ccncc1)C2 (stereo not drawn),4
O=C(NCc1ccccn1)C1CCCN(C2CCN(C(=O)c3ccoc3)CC2)C1 (stereo not drawn),-3
Cc1oc(-c2ccc(NC(=O)c3c(F)cccc3Cl)cc2)nc1Cn1cccn1,65
COc1ccc(OC)c(CNCc2cc(-c3ccccc3)cn3nnnc23)c1,-50
O=C(Nc1ccc(F)cc1)N1C[C@@H]2[C@H](c3ccccc31)[C@H](CO)N2Cc1ccccc1Cl,37
Cc1ccc(CN2CCC(CNC(=O)C(C)n3c4ccccc4c4cnn(C)c(=O)c43)C2)cc1 (stereo not drawn),-104*
CCCn1ncnc1C(C)NC(=O)C1(Nc2ccc(C)cc2)CCCC1 (stereo not drawn),5
C[C@H]1CN([C@@H](C)CO)C(=O)CCCn2nncc2CO[C@@H]1CN(C)C(=O)Nc1ccccc1C(F)(F)F,-96*
Cc1noc(-c2cc(=O)n(CC(=O)Nc3cccc(Cl)c3C)c3ccccc23)n1,31
Cn1cnc2c1C(COCC1CC1)CN(Cc1cccs1)C2 (stereo not drawn),1
O=C(NC1CCNCC1)c1[nH]ncc1NC(=O)c1c(Cl)cccc1Cl,-72*
CC(C)CN1CCC(NCCSc2ncn[nH]2)CC1,33

# Assay outcomes (PubChem BioAssay)
